The values below come from PubChem BioAssay (NCI).

The panel holds about 79,000 compounds, 15% with a hit somewhere; the sample as a whole holds those more often. A number with no mark means an inactive call. Calls of active or inactive are those of the source. Cut-off read from the data, not from the text of the source: active = growth inhibition above about 70%; inactive = the rest.

The nature of this assay: NCI Yeast Anticancer Drug Screen. Data for the sgs1 strain (AID 173).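 Note: 0% = growth of vehicle-only control cultures.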 The conditions noted are these: S. cerevisiae sgs1 mutant, stronger effect = higher value. On the procedure: Growth inhibition of yeast strains with defined genetic alterations is measured as a screen for potential anti-cancer activity. Selected strains with alterations in DNA damage repair or cell cycle control were exposed to compounds and growth inhibition was measured relative to vehicle treated controls. The strain used in this assay is sgs1

Take `CS(=O)(=O)OCCN(CCOS(C)(=O)=O)c1ccc(C=O)cc1`: the growth inhibition by setting is: (at 1.2 µM) 15%; (at 3.7 µM) 35%; (at 11.0 µM) 58%; (at 33.0 µM) 80% (active); (at 100.0 µM) 89% (active).

Regarding `CCCCCCCCCCCCCCCCP(=O)(O)OP(=O)(O)OCC1OC(n2ccc(N)nc2=O)C(O)C1O` (stereo not given), the growth inhibition was 0% (at 1.2 µM); 0% (at 3.7 µM); -3% (at 11.0 µM); 1% (at 33.0 µM); 21% (at 100.0 µM).

Regarding `O=C(NNC(=O)OCC(Cl)(Cl)Cl)OCC(Cl)(Cl)Cl`, the growth inhibition by setting is: (at 1.2 µM) -3%; (at 3.7 µM) -1%; (at 11.0 µM) 42%; (at 33.0 µM) 92% (active); (at 100.0 µM) 97% (active).

On to `COC(=O)C1C2c3ccccc3C(c3ccccc32)C1C(=O)OC` (stereo not given), for which the growth inhibition by setting is: (at 1.2 µM) -6%; (at 3.7 µM) -17%; (at 11.0 µM) -11%; (at 33.0 µM) -4%; (at 100.0 µM) 2%.

Consider `O=S(=O)(O)c1ccc(Cl)cc1.[Cd]`, for which the growth inhibition was 2% (at 1.2 µM); 10% (at 3.7 µM); 17% (at 11.0 µM); 29% (at 33.0 µM); 44% (at 100.0 µM).

On to `Oc1ccc2nc3ccccc3nc2c1`, for which the growth inhibition (at 1.2 µM) is -2%; the growth inhibition (at 3.7 µM) is 2%; the growth inhibition (at 11.0 µM) is 18%; the growth inhibition (at 33.0 µM) is 29%; the growth inhibition (at 100.0 µM) was 84% (active).

Turning to `CC1=C[C@H]2O[C@@H]3C[C@H]4OC(=O)/C=C\C=C\C(C(C)O)OCC(O)C(C)CC(=O)OC[C@@]2(C[C@@H]1O)[C@]4(C)[C@@]31CO1` (stereo not given in full), the growth inhibition runs as follows: (at 1.2 µM) -42%; (at 3.7 µM) -17%; (at 11.0 µM) 82% (active); (at 33.0 µM) 94% (active); (at 100.0 µM) 96% (active).

Turning to `c1ccc2cc3n[se]nc3cc2c1`, the growth inhibition (at 1.2 µM) was 2%; the growth inhibition (at 3.7 µM) was 4%; the growth inhibition (at 11.0 µM) was 12%; the growth inhibition (at 33.0 µM) is 33%; the growth inhibition (at 100.0 µM) is 91% (active).
